Assay outcomes deposited in PubChem by Johns Hopkins Ion Channel Center.
KCNQ2 enhance: enhances the rat KCNQ2 potassium channel. O88943. CHO-K1 KCNQ2, FluxOR thallium flux fluorescence; active compounds read high. B-score at 10 µM. 310,000 tested, 0.54% active. AID 2239;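 active = fluorescence ratio B-score at least 3 SD of library B-scores, with initial fluorescence B-score within 3 of them, cut at about 5.3 in these data; same plate scores as AID 2156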;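 note: B-score of peak minus minimum over baseline fluorescence ratio after K+ and Tl+ stimulus; positive B-score means potentiation of KCNQ2 with more thallium influx and brighter signal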
Target sequence (O88943 whole entry, looked up): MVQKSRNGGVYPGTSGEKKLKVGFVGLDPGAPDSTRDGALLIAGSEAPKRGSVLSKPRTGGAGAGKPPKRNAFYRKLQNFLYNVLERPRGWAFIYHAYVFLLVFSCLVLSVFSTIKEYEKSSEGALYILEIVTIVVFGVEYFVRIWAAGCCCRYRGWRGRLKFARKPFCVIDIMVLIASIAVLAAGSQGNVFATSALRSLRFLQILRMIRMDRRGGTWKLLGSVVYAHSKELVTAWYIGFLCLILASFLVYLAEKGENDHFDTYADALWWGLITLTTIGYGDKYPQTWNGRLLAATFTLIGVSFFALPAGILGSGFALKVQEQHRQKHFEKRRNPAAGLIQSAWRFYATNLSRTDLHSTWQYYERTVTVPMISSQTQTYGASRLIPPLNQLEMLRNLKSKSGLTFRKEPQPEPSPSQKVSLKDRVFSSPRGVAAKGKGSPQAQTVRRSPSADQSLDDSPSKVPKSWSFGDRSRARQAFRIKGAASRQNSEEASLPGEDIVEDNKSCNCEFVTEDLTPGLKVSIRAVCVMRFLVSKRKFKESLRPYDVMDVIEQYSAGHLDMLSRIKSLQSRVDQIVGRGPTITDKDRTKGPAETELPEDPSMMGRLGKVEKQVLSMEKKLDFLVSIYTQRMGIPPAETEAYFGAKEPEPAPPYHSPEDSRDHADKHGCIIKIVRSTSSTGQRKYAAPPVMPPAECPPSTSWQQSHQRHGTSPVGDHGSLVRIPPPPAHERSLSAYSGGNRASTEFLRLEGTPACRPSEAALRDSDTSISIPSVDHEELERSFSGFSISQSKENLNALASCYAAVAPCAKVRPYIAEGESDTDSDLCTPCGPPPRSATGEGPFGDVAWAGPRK
KCNQ2 block: blocks the rat KCNQ2 potassium channel; CHO-K1 KCNQ2, FluxOR thallium flux, 20 min; active compounds read low; AID 2156; O88943; 310,000 tested, 1.1% active; B-score at 10 µM;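 active = fluorescence ratio B-score at most minus 3 library SDs, with starting brightness B-score within 2 library SDs, cut at about -5.5 in these data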
Of the large screens only hits and unclear results are named; the others gave an inactive call. In the library only some 1.6% were active in any assay of this set; here they are far more common.

Clc1ccc(CONc2ncnc3nonc23)c(Cl)c1	KCNQ2 enhance 6.9
O=C(NCCc1ccccc1)c1ccc(-c2ccc(F)cc2)o1	KCNQ2 block -5.8
FC(F)(F)c1cc(-c2ccccc2)nc(N2CCOCC2)n1	none
CCOC(=O)c1c(C)c(C(=O)NCc2ccc3c(c2)OCO3)c(C)n1C	none
CCn1c(NCc2cc(Cl)ccc2O)nc2ccccc21	KCNQ2 block -5.6
O=C(NCc1ccco1)c1ccc(-c2ccc(Cl)cc2)o1	none (no result: KCNQ2 enhance)
COCn1c(-c2cccc(Br)c2)nc2ccccc21	KCNQ2 block -5.9
COc1ccc(NC(=O)c2c[nH]n3c(=O)cc(C4CCN(C(=O)OC(C)(C)C)CC4)nc23)cc1Cl	KCNQ2 enhance 6.3
CCOC(=O)c1c(C(=O)OCC)c(C)n(CCc2ccccc2)c1C	KCNQ2 block -5.81
CCOC(=O)c1[nH]c2ccc(OC)cc2c1NC(=O)CN1CCN(c2ccccn2)CC1	none
N/C(=N\OC(=O)Nc1ccccc1)c1ncc(C(F)(F)F)cc1Cl	none (no result: KCNQ2 enhance)
COc1ccc(-c2cc(C(F)(F)F)nc(N3CCN(C)CC3)n2)cc1	none (no result: KCNQ2 enhance)
N#CC(C(=O)NC1CCCCC1)c1nc2ccccc2nc1N1CCN(c2ccc(F)cc2)CC1 (configuration not stated)	KCNQ2 block -5.8
Cc1onc(-c2c(Cl)cccc2Cl)c1C(=O)NN1CCCCCC1	none (no result: KCNQ2 enhance)
CCOC(=O)C1=C(C)N=c2s/c(=C/c3cccc(OCC(=O)O)c3)c(=O)n2C1c1ccc(F)cc1 (configuration not stated)	none
CC(C)Cn1c2c(c(O)c(C(=O)Nn3c(Cc4ccccc4)nc4ccccc4c3=O)c1=O)CCCC2	KCNQ2 block -6.3
O=C(CSc1nnc(-c2ccncc2)n1Cc1ccccc1)Nc1nccs1	none (no result: KCNQ2 enhance)
COCCNc1oc(-c2ccc(Cl)cc2)nc1C#N	none (no result: KCNQ2 enhance)
Cc1ccc(OCc2nc(-c3cccnc3)no2)cc1C	none
C=CCn1c(SCC(=O)Nc2ccc(C(=O)O)cc2)nnc1-c1cccnc1	none (no result: KCNQ2 enhance)
Clc1ccccc1CN(Cc1ccccc1)C(c1cccs1)c1nnnn1C1CCCC1 (configuration not stated)	KCNQ2 block -5.8
CCOc1ccc(N(Cc2ccc(OC)cc2)C(=O)c2ccco2)cc1	none (no result: KCNQ2 enhance)
CN(C[C@H](Cc1ccccc1)N(C[C@@H](CC1CCCCC1)N(CCc1ccccc1)N=O)N=O)N=O	none (no result: KCNQ2 enhance)
COc1nc(C)cc(C)c1S(=O)(=O)c1ccc(Cl)cc1	none
CCN(CC)CCNC(=O)c1ccc(NC(=O)c2ccc(C(=O)c3ccccc3)cc2)cc1	none
CC(=O)c1cccc(N=C2C(=O)Nc3ccccc32)c1	none (no result: KCNQ2 enhance)
Cc1ccc(S(=O)(=O)C/N=C(/NC(=S)N(c2ccccc2)c2ccccc2)c2ccccc2)cc1	KCNQ2 block -5.9
C=CCN1C(=O)NC2(CCCCC2)C1=O	none (no result: KCNQ2 enhance)
O=C(NCCc1c[nH]c2ccccc12)c1cc2sccc2n1Cc1ccccc1	KCNQ2 block -6.5
CC1(C)Cc2cccc(OCC(=O)NCCOc3ccccc3)c2O1	none (no result: KCNQ2 enhance)
Cc1ccc(N(C(=O)c2ccccc2Cl)C2=NC(C)CS2)c(C)c1 (configuration not stated)	KCNQ2 block -6
O=C(NNC(=O)c1ccc2c(c1)OCO2)NC1CCCCC1	none (no result: KCNQ2 enhance)
c1ccc(-c2nnc(-c3c[nH]c4ccccc34)nc2-c2ccccc2)cc1	KCNQ2 block -6.8
O=C(c1ccccc1)N1CCC(CC2CC(c3cccc(Br)c3)=NO2)(C(=O)NCC2CCCCC2)CC1 (configuration not stated)	none (no result: KCNQ2 enhance)
Cc1ccc(S(=O)(=O)N2CCN(C(=O)CSc3nnnn3C)CC2)c(C)c1	none
Cc1ccc(O)c(NC(=O)CCC2CCCCC2)c1	none
O=C(NCc1ccccc1Cl)c1cnccc1C(F)(F)F	KCNQ2 enhance 7.4
Cc1cc(C)nc(Nc2n[nH]c(-c3cccc4ccccc34)n2)n1	none (no result: KCNQ2 enhance)
CCCOCC1CC2(SC(=Nc3ccc(C)cc3)NC2=O)C(=O)O1 (configuration not stated)	none
O=c1[nH]c(=O)n(Cc2ccco2)c2c1C(C(F)(F)F)(C(F)(F)F)N=C(CCc1ccccc1)N2	none (no result: KCNQ2 enhance)
CCCCCc1cc(=O)[nH]c(=S)[nH]1	none
C=C1CCN([C@@H](CC(C)C)C(=O)NN2CCOCC2)S(=O)(=O)c2ccccc21	none (no result: KCNQ2 enhance)
O=C(CN1CCN(c2ccc(Cl)cc2)CC1)Nc1cccc(F)c1	none (no result: KCNQ2 enhance)
CC(=O)c1cnn(-c2cc(Oc3ccccc3C)ncn2)c1C	none
CC(NC(=O)c1ccc(F)cc1Cl)C1CC2CCC1C2 (configuration not stated)	none (no result: KCNQ2 enhance)
O=C(NCC1CCCO1)c1cc2c([nH]c3ccccc32)c(-c2cccc(Br)c2)n1 (configuration not stated)	KCNQ2 block -6.4
CCOC(=O)N1CCN(C(=O)CSc2nc(CC)nc3c2c(=O)n(C)c(=O)n3C)CC1	none
Nc1nonc1/C(=N/O)N1CCCC1	none (no result: KCNQ2 enhance)
CCn1c(NCc2cccc(OC)c2OC)nc2ccccc21	KCNQ2 block -6.1
CCCN(CCC)S(=O)(=O)c1ccc(Cl)c([N+](=O)[O-])c1	none (no result: KCNQ2 enhance)
COc1ccccc1NC(=O)N(Cc1ccco1)Cc1cc2ccc(C)c(C)c2[nH]c1=O	none (no result: KCNQ2 enhance)
